ChEMBL document CHEMBL1961873, “Compounds: GSK PKIS; Assays: Nanosyn kinase panel” (2012)

Assays:
[1] = target: Sphingosine kinase 1 (Homo sapiens) (UniProt Q9NYA1); settings: at 1 µM;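 further: mean SPHK1 inhibition value reported from the GSK PKIS kinase panel screen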
[2] = target: T1, Sphingosine kinase 2 (Homo sapiens) (UniProt Q9NRA0); settings: at 0.1 µM
T1 sequence (whole entry): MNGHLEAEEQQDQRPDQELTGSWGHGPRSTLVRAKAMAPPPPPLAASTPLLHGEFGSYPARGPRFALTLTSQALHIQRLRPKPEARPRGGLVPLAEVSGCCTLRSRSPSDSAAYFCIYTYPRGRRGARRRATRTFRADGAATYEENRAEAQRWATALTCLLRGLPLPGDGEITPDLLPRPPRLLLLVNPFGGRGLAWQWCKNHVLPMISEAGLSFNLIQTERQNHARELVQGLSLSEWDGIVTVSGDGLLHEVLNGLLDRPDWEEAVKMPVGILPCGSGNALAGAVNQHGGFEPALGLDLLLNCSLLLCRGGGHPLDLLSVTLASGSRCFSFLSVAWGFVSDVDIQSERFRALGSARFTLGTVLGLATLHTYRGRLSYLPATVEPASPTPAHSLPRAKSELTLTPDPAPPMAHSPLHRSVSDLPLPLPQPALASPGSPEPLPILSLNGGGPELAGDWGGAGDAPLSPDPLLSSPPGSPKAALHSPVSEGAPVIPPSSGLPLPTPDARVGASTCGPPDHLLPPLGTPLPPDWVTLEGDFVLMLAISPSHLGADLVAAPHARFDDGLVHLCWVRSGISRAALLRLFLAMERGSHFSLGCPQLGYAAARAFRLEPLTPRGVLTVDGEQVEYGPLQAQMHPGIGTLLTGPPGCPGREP

[3] = target: T1, Sphingosine kinase 2 (Homo sapiens); settings: at 1 µM
[4] = target: Casein kinase II subunit alpha (Homo sapiens) (UniProt P68400); settings: at 0.1 µM
[5] = target: Casein kinase II subunit alpha (Homo sapiens) (UniProt P68400); settings: at 1 µM
[6] = target: T2, Inhibitor of nuclear factor kappa-B kinase subunit alpha (Homo sapiens) (UniProt O15111); settings: at 0.1 µM
T2 sequence (whole entry): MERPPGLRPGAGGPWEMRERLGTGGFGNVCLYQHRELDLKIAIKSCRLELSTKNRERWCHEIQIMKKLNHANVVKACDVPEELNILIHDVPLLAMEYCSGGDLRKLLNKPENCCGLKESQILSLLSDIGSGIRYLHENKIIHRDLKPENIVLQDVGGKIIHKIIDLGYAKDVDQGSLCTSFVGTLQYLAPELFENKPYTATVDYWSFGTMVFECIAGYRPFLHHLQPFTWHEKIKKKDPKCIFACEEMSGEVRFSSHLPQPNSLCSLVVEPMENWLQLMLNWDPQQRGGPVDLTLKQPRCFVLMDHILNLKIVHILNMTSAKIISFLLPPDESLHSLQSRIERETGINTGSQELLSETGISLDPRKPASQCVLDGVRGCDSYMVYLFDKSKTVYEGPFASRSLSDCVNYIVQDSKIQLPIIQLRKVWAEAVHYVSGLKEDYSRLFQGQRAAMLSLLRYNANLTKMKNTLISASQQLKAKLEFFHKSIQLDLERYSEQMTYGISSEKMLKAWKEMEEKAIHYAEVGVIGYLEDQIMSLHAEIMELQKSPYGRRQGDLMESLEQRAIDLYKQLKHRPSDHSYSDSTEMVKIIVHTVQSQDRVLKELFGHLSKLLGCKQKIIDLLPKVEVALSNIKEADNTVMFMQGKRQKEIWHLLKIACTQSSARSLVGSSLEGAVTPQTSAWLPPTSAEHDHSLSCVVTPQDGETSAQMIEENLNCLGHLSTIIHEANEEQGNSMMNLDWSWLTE

[7] = target: T2, Inhibitor of nuclear factor kappa-B kinase subunit alpha (Homo sapiens); settings: at 1 µM
[8] = target: T3, Inhibitor of nuclear factor kappa-B kinase subunit beta (Homo sapiens) (UniProt O14920); settings: at 0.1 µM
T3 sequence (whole entry): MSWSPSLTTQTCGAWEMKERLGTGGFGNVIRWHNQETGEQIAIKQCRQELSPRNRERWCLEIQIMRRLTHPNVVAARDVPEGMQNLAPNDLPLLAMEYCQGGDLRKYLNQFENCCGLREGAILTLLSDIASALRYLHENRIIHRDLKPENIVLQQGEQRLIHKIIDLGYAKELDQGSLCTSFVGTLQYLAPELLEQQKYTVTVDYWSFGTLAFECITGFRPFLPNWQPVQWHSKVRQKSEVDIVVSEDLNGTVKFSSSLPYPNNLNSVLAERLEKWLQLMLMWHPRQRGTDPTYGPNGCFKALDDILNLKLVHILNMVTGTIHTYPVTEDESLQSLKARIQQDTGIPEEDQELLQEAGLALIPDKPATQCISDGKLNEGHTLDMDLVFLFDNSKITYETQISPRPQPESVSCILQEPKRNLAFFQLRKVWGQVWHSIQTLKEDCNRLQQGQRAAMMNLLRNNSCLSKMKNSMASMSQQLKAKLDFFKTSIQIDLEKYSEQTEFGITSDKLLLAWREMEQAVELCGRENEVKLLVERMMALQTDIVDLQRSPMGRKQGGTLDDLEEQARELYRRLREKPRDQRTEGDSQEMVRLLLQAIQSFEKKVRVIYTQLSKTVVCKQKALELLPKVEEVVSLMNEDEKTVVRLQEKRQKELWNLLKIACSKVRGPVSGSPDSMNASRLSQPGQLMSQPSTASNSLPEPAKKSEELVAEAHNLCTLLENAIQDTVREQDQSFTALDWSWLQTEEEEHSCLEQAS

[9] = target: T3, Inhibitor of nuclear factor kappa-B kinase subunit beta (Homo sapiens); settings: at 1 µM
[10] = target: T4, Inhibitor of nuclear factor kappa-B kinase subunit epsilon (Homo sapiens) (UniProt Q14164); settings: at 0.1 µM
T4 sequence (whole entry): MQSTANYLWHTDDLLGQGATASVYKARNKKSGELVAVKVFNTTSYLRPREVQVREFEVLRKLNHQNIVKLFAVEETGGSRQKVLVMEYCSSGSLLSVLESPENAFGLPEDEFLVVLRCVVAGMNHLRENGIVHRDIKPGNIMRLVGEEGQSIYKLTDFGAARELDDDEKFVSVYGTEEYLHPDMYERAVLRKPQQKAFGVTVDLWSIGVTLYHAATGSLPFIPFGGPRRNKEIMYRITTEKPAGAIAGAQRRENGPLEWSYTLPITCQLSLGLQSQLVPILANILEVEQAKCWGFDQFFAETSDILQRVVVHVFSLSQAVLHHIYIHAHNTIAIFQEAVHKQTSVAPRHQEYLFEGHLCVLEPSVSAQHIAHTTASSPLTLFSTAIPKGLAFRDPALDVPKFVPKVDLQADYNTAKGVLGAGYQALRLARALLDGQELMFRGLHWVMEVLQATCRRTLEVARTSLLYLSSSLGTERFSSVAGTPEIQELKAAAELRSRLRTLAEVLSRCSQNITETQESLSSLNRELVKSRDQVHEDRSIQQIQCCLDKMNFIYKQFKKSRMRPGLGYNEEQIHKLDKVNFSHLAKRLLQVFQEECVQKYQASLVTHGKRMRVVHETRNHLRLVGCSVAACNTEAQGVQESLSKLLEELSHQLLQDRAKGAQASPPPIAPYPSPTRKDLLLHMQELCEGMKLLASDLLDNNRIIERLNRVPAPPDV

[11] = target: T4, Inhibitor of nuclear factor kappa-B kinase subunit epsilon (Homo sapiens); settings: at 1 µM
[12] = target: T5, Serine/threonine-protein kinase Nek1 (Homo sapiens) (UniProt Q96PY6); settings: at 0.1 µM
T5 sequence (whole entry): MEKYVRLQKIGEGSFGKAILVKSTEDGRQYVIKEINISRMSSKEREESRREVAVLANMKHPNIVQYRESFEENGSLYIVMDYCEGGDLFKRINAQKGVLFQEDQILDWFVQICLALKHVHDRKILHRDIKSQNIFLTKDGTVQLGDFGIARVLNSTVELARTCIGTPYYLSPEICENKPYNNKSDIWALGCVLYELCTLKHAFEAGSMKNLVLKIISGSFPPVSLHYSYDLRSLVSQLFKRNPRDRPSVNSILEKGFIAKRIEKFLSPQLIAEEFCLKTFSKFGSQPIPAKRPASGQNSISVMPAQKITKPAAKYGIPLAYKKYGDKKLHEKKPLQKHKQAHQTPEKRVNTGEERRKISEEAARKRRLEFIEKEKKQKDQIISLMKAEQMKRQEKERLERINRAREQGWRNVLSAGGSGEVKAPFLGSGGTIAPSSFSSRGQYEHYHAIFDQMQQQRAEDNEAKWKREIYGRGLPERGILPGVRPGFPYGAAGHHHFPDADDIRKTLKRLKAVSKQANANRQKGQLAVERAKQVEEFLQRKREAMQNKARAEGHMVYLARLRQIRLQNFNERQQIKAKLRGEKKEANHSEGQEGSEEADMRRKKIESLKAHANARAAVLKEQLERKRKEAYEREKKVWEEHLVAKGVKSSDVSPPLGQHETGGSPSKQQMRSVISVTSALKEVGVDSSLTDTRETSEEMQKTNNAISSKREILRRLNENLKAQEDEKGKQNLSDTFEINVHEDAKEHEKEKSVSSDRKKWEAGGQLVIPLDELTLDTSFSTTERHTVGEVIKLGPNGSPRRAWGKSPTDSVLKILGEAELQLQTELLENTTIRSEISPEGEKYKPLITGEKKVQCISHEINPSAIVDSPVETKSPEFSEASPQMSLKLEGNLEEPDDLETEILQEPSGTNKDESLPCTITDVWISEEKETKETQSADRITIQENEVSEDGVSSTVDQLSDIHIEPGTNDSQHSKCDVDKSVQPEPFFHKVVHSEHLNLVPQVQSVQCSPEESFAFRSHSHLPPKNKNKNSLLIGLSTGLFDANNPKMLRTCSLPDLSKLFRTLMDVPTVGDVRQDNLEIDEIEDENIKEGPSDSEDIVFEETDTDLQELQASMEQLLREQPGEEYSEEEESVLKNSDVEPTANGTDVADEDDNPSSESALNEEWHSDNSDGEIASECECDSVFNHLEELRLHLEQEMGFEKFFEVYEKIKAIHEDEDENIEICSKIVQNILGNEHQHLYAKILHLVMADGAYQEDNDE

[13] = target: T5, Serine/threonine-protein kinase Nek1 (Homo sapiens); settings: at 1 µM
[14] = target: T6, Serine/threonine-protein kinase Nek2 (Homo sapiens) (UniProt P51955); settings: at 0.1 µM
T6 sequence (whole entry): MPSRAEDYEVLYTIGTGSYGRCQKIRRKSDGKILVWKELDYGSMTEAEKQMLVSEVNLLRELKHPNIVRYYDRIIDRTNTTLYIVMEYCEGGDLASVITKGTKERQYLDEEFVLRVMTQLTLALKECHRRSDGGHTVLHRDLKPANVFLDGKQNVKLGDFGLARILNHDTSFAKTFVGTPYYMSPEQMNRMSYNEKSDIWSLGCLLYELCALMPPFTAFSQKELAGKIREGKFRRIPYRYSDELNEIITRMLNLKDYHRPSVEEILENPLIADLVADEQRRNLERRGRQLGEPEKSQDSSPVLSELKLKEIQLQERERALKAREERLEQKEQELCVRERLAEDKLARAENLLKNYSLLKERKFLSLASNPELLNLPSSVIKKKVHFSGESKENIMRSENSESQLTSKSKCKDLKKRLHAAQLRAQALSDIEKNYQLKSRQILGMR

[15] = target: T6, Serine/threonine-protein kinase Nek2 (Homo sapiens); settings: at 1 µM
[16] = target: Serine/threonine-protein kinase Nek6 (Homo sapiens) (UniProt Q9HC98); settings: at 0.1 µM
[17] = target: Serine/threonine-protein kinase Nek6 (Homo sapiens) (UniProt Q9HC98); settings: at 1 µM
[18] = target: Serine/threonine-protein kinase Nek7 (Homo sapiens) (UniProt Q8TDX7); settings: at 0.1 µM
[19] = target: Serine/threonine-protein kinase Nek7 (Homo sapiens) (UniProt Q8TDX7); settings: at 1 µM
[20] = target: T7, Serine/threonine-protein kinase Nek9 (Homo sapiens) (UniProt Q8TD19); settings: at 0.1 µM;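 further: reported value is the mean percent inhibition of NEK9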
T7 sequence (whole entry): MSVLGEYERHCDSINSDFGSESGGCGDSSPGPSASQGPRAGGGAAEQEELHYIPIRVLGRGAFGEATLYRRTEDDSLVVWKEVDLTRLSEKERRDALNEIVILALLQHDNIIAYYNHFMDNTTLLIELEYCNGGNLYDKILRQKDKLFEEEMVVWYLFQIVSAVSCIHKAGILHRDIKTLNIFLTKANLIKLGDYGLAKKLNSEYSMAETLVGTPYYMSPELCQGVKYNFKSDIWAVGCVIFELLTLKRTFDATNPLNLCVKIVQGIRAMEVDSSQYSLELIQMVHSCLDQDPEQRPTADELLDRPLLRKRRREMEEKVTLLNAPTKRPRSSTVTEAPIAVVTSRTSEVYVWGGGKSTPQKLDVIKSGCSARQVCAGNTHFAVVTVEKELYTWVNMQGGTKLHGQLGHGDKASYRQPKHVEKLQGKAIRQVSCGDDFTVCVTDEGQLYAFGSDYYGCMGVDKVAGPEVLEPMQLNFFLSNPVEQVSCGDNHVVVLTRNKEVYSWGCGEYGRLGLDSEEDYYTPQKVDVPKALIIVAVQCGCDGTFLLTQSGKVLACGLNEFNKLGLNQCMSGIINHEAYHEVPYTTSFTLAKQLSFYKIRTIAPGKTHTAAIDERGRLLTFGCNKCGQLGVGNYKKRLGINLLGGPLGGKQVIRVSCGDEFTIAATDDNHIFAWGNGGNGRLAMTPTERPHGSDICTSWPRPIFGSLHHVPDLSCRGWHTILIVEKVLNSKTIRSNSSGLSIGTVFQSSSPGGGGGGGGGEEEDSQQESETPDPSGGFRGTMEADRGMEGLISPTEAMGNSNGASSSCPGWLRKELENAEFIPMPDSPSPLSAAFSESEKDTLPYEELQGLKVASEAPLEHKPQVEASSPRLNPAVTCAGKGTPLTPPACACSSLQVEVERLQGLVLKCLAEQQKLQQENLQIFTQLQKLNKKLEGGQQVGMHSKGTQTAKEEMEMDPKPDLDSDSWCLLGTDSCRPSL

Chain of Casein kinase II subunit alpha (Homo sapiens) (P68400 whole entry, looked up): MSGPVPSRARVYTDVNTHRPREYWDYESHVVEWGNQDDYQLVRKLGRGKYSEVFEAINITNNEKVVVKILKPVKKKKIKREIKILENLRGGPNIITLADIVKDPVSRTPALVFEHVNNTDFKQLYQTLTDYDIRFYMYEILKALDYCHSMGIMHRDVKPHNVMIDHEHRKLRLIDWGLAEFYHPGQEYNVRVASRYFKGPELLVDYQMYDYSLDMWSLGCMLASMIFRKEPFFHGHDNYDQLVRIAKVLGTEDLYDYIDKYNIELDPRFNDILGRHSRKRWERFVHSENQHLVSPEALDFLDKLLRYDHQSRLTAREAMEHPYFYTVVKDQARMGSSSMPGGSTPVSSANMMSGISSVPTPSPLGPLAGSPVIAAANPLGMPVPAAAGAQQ
Chain of Serine/threonine-protein kinase Nek7 (Homo sapiens) (Q8TDX7 whole entry, looked up): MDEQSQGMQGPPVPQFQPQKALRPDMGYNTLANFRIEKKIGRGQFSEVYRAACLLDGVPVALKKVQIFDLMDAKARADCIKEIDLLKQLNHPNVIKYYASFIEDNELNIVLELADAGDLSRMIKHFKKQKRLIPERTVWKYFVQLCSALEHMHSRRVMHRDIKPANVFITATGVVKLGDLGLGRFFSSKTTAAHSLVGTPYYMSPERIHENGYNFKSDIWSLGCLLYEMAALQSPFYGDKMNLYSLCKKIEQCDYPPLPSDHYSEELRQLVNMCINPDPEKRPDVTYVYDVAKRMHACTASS
Chain of Serine/threonine-protein kinase Nek6 (Homo sapiens) (Q9HC98 whole entry): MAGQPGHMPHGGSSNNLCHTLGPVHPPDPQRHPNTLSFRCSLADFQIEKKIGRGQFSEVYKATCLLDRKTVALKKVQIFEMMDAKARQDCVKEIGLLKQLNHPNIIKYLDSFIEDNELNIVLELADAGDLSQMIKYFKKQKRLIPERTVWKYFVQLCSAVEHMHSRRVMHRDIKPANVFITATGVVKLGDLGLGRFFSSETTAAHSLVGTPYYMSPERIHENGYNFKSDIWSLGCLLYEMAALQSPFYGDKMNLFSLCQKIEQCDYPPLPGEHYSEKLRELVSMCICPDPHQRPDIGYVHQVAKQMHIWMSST
Chain of Sphingosine kinase 1 (Homo sapiens) (Q9NYA1 whole entry): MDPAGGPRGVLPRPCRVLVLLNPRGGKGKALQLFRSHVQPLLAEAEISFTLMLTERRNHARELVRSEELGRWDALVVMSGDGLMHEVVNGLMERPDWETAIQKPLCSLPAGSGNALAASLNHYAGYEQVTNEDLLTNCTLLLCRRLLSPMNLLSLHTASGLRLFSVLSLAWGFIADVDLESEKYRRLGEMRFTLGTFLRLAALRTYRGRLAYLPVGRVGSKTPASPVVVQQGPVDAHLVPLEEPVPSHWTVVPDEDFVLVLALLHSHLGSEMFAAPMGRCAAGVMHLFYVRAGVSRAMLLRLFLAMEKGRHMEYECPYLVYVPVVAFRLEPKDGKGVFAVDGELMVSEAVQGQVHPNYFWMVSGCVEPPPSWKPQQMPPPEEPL

`CN(C)CCCn1c(-c2nonc2N)nc2cnccc21` showed an inhibition [1] of -0.88%, an inhibition [2] of 0.92% and an inhibition [3] of 0.09%. The inhibition [4] was 1.4%, the inhibition [5] was -1.56% and the inhibition [6] was 5.57%. It also gave an inhibition [7] of 4.33%, an inhibition [8] of 6.47% and an inhibition [9] of 4.26%. The inhibition [10] was 4.73%, the inhibition [11] was 4.6% and the inhibition [12] was 2.29%. It also gave an inhibition [13] of 2.28%, an inhibition [14] of 5.09% and an inhibition [15] of 5.23%. It also gave an inhibition [16] of 0.8%, an inhibition [17] of 5.07% and an inhibition [18] of 6.28%. For the same molecule, the inhibition [19] was 1.98% and the inhibition [20] was 8.39%.
